Screens from PubChem BioAssay.
Most compounds without a hit are left out; they make up all but 2.8% or so of the library.
PAFAH1B3 FP inh = PAFAH1B3 enzyme inhibitors, primary screen, biochemical, fluorescence polarization, human | recombinant PAFAH1B3, FP-rhodamine probe | inhibition, % at 3.39 µM | Platelet-activating factor acetylhydrolase IB subunit alpha1 (Homo sapiens), Q15102 | 340,000 compounds, 0.28% hits;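 active = inhibition above the screen-wide average of all tested compounds plus 3 SD, cut at about 25% in these data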;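 note: 0% = enzyme with DMSO only and 100% = wells lacking PAFAH1B3 protein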
Target sequence (Q15102 whole entry, looked up): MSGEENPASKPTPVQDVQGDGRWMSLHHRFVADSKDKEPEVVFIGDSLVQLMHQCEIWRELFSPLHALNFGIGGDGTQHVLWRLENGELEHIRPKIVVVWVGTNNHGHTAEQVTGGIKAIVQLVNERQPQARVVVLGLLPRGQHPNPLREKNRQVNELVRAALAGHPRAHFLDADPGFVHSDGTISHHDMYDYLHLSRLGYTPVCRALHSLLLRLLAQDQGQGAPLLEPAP
DAGLB inh = DAGLB lipase inhibitors, primary screen, biochemical, fluorescence, HTS; 340,000 compounds, 0.059% hits; inhibition, % at 5.17 µM; Diacylglycerol lipase-beta (Homo sapiens), Q8NCG7; HEK293T DAGLB membrane lysate, EnzChek fluorogenic substrate; in the data active = inhibition above about 34%;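 note: 0% = enzyme with vehicle and 100% = wells lacking enzyme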
pPAFAH FP inh = pPAFAH enzyme inhibitors, primary screen, biochemical, fluorescence polarization, human; Platelet-activating factor acetylhydrolase (Homo sapiens), Q13093; recombinant pPAFAH, FP-rhodamine probe fluorescence polarization; inhibition, % at 3.39 µM; 330,000 compounds, 1.5% hits;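 active = inhibition above the mean inhibition across the screen plus 3 SD, cut at about 25% in these data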;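 note: inhibitors block binding of the rhodamine activity-based probe so polarization drops; 0% = enzyme with DMSO and 100% = wells lacking pPAFAH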
PAFAH1B2 FP inh = PAFAH1B2 enzyme inhibitors, primary screen, biochemical, fluorescence polarization, human; recombinant PAFAH1B2, FP-rhodamine activity probe; inhibition, % at 3.39 µM; 340,000 compounds, 1.2% hits;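 active = inhibition above the mean of all tested compounds plus 3 SD, cut at about 24% in these data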;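 note: 0% = enzyme with DMSO and 100% = wells lacking PAFAH1B2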
Target sequence (P68402 whole entry, looked up): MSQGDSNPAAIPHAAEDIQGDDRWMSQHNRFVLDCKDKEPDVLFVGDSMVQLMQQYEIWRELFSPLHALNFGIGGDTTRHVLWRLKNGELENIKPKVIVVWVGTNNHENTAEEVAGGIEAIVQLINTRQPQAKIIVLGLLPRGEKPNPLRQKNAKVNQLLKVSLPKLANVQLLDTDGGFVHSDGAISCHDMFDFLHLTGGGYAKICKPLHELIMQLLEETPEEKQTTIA
PAFAH2 inh = PAFAH2 enzyme inhibitors, primary screen, biochemical, fluorescence polarization, human. AID 492956, 2010. 340,000 compounds, 0.99% hits. recombinant PAFAH2, FP-rhodamine activity probe. inhibition, % at 3.39 µM;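 active = inhibition above the mean over all tested compounds plus 3 SD, cut at about 30% in these data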;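 note: inhibitors block probe labeling of enzyme so polarization drops; 0% = enzyme with DMSO and 100% = wells lacking PAFAH2 protein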
HTRA1 inh = HTRA1 serine protease inhibitors, primary screen, biochemical, fluorescence polarization, HTS; Q92743; recombinant HTRA1, FP-rhodamine activity-based probe; inhibition, % at 5.96 µM; 340,000 compounds, 0.5% hits; AID 504803, 2011; in the data active = inhibition above about 36%;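 note: 0% = enzyme with DMSO and 100% = wells lacking enzyme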
HTRA1 inh conf = HTRA1 protease inhibitors, retest, confirmation, biochemical, fluorescence polarization. AID 540248, 2011. inhibition, % at 5.96 µM. recombinant HTRA1, FP-rhodamine activity-based probe. 1,600 compounds, 66% hits. shares compounds with HTRA1 inh;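 active = mean inhibition over three repeats above a set limit taken from the earlier primary screen, cut at about 37% in these data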;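 note: 0% = HTRA1 with DMSO and 100% = wells lacking HTRA1; inhibitors block probe binding so polarization drops and inhibition rises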
* marks the source's active call; other numbers are inactive results; x = no result shown.

SMILES	PAFAH1B3 FP inh	DAGLB inh	pPAFAH FP inh	PAFAH1B2 FP inh	PAFAH2 inh	HTRA1 inh	HTRA1 inh conf
O=C1C(NS(=O)(=O)c2cccs2)=C(N2CCN(c3cccc(C(F)(F)F)c3)CC2)C(=O)c2ccccc21	8	32	17	7	14	45*	69*
COc1ccc(C2CC(c3cccc(C(F)(F)F)c3)=NN2c2ccc(S(N)(=O)=O)cc2)cc1 (stereo not given)	3	1	15	0	0	-32	x
CSc1ccc(CN(C)C(=O)c2cccc(S(=O)(=O)N3CCN(Cc4ccccc4)CC3)c2)cc1	-5	-3	5	0	2	-10	x
COc1ccc(-c2csc(Nc3ccc(S(N)(=O)=O)cc3)n2)cc1	6	-1	15	0	1	16	x
CCN(CC)C(=O)c1ccc(-c2nnc(Nc3ccc(O)cc3)c3ccccc23)cc1	-2	4	-1	2	5	41*	25
Cc1ccc(/C=C2/SC(=O)NC2=S)o1	45*	1	x	26*	60*	40*	18
C[C@]12CCC[C@H](O1)c1c(cc3c(c1O)C(=O)c1c(O)cc(O)cc1C3=O)O2	19	11	27*	15	30*	37*	62*
CCN(CC)C(=O)C(c1ccccc1)S(=O)(=O)N1CCOCC1 (stereo not given)	x	-7	x	x	x	1	x
O=C(C[n+]1ccc(CCSc2ccc(F)cc2)cc1)c1ccccc1	-1	1	7	0	-1	37*	60*
Cc1[nH][nH]c(=O)c1C(c1ccc(-c2ccc(Cl)c(Cl)c2)o1)c1c(C)[nH][nH]c1=O	7	-8	22	3	15	40*	37*
CCc1ccc2[nH]c(=O)c(C3C(C#N)=C(N)Oc4c3ccc3cccnc43)cc2c1 (stereo not given)	14	44*	43*	4	5	82*	14
COc1ccccc1N1CCN(Cc2ccc(O)c3ncccc23)CC1	5	7	4	7	0	45*	53*
Cc1nc2ccc(NC(=O)N3CCCCC3)cc2nc1C	1	-2	2	1	0	-3	x
CC(=O)c1cccc(NC(=O)C(C)OC(=O)c2ccc(Br)o2)c1 (stereo not given)	8	-1	1	4	2	-5	x
Cc1cccc(N2CCN(c3ccc(NC(=O)/C=C(/C(=O)O)c4ccccc4)cc3)CC2)c1	-2	22	4	2	3	49*	41*
COc1c(Br)cc(/C=N/n2c(-c3ccccc3)n[nH]c2=S)c(O)c1Br	4	6	22	4	16	74*	30
Cc1ccc(C(=O)Nc2c(N)nc(SCC(=O)NCC3CCCO3)[nH]c2=O)cc1 (stereo not given)	-2	-2	-2	7	2	-2	x
COc1cc(C(=O)NCc2nnc(SCC(=O)NCCc3ccccc3)o2)cc(OC)c1OC	1	0	1	-4	0	4	x
COc1ccccc1C(=O)Nc1cc(-c2ccc(C)cc2)no1	-1	-7	0	1	-9	-72	x
C=C(C)C(=O)OCC(O)COc1ccc(C(C)(C)c2ccc(OCC(O)COC(=O)C(=C)C)cc2)cc1 (stereo not given)	8	-2	-4	4	-4	-47	x
CC(=O)Nc1ccc(S(=O)(=O)NCc2ccc3c(c2)cc(C)n3C)cc1	2	8	10	6	11	27	x
O=C(N/N=C/c1ccc([N+](=O)[O-])o1)c1sc2ccccc2c1Cl	12	-1	31*	13	6	52*	55*
FC(F)(F)c1cnc(NNC(=S)Nc2ccccc2)c(Cl)c1	x	-1	x	x	x	47*	30
CC(C)(C)NC(=S)Nc1ccc(Nc2ccccc2)cc1	10	3	19	5	5	46*	7
CCOC(=O)c1ccc(S(=O)(=O)N2CCN(C3CCCC3)CC2)cc1	x	x	2	x	x	x	x
SMILES	PAFAH1B3 FP inh	DAGLB inh	pPAFAH FP inh	PAFAH1B2 FP inh	PAFAH2 inh	HTRA1 inh	HTRA1 inh conf
CCOC(=O)c1c(O)c(Cl)c(C)[nH]c1=O	11	0	5	6	1	4	x
CCOC(=O)Cc1csc(NC(=O)NC2(C(F)(F)F)Oc3cc(Cl)c(Cl)cc3O2)n1	4	12	4	5	0	37*	64*
O=C(COC(=O)Cc1ccc(F)cc1)NC1CCCC1	13	-2	11	3	9	-8	x
Oc1c(C(c2ccccn2)N2CCC(Cc3ccccc3)CC2)cc(Cl)c2cccnc12 (stereo not given)	x	x	5	x	x	x	x
COc1ccc(C2CC(=O)Oc3cc(O)ccc32)cc1 (stereo not given)	0	-2	1	2	-4	5	x
CCCC(C(=O)NC(C)(C)CC)N(Cc1ccco1)C(=O)CNS(=O)(=O)c1ccccc1 (stereo not given)	2	-1	17	4	0	-4	x
N#CC1(C#N)C(c2ccccc2)OC23CCCCC2C1(C#N)C(=N)O3 (stereo not given)	20	-1	16	15	26	21	x
O=[N+]([O-])c1ccc2c(c1Nc1ccccc1Cl)=NC1(CCCCC1)N=2	x	x	0	x	x	x	x
CN1C(=O)CC(Nc2cccc3cccc(N)c23)C1=O (stereo not given)	7	4	18	4	3	39*	7
c1ccc(CNc2ccc(N3CCOCC3)cc2)cc1	-3	10	15	8	7	52*	17
Cc1ccc(C(c2cc(Cl)c3cccnc3c2O)N2CCN(C)CC2)cc1 (stereo not given)	8	-13	14	1	6	57*	70*
Fc1cccc(Cl)c1CNc1ccc(N2CCCC2)cc1	7	12	19	5	4	47*	32
O=[N+]([O-])c1cc2no[n+]([O-])c2cc1N1CCCCC1	86*	7	x	70*	74*	77*	32
COCOCCn1cc(CN2CCS(=O)(=O)N(Cc3ccc(-c4ccc(OC)nc4)cc3)C(C(C)C)C2=O)nn1 (stereo not given)	x	1	x	x	x	8	x
O=C(OCC(=O)c1ccc[nH]1)c1ccccc1	-1	4	2	3	14	11	x
Fc1cc(F)cc(Nc2nc(Cl)nc(NC3CCCC3)n2)c1	0	-14	-3	-3	-12	-69	x
COc1ccc(N2Cc3ccccc3/C2=N\C(=O)Nc2ccccc2)cc1	-5	-1	-4	1	-6	0	x
Clc1cccc(C2Nc3cccc4cccc(c34)N2)c1Cl	-1	5	7	1	15	58*	20
COc1cc2c(cc1NC(=O)CSc1nnc(Cc3cccs3)n1C)oc1ccccc12	3	2	10	-3	7	-32	x
